Screening results (PubChem BioAssay)
Most compounds without a hit are left out; they make up all but 7.2% or so of the library.
RE007 growth inh = less growth of the S. pombe RE007 Vpr strain; 360,000 compounds, 0.21% hits; S. pombe RE007 Vpr strain, BacTiter-Glo ATP luminescence, 24 h; AID 651644; Potency, µM (titrated, usually from 92.2 µM), without a hit: top-dose activity change, negative = less growth, hits mostly inhibitors; active = well fitted falling curve with a large enough effect; inconclusive = small, poorly fitted or top-dose-only effect; inactive = no such curve, though single readings can be large or run the other way; note: nearly all actives have a fitted effect of over 50% in size
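Fission yeast strain RE007, carrying one chromosomally integrated HIV-1 vpr copy, was seeded at OD 0.01 in PMG+AL medium with 23 nL pinned compound. After 24 h at 30 °C and 99% humidity, viability was read by BacTiter-Glo luminescence.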
LASV entry inh = Lassa virus entry inhibition. AID 540256. Potency, µM (titrated, usually from 37.9 µM), inactives show top-dose activity change, negative = inhibition, usual class: inhibitors. 300,000 compounds, 1.2% hits. Lassa virus pseudotype entry inhibition, cell reporter; calls by dose curve; tested in HEK293 cells; note: nearly all actives have a fitted effect of over 50% in size
FMDV antiviral = foot and mouth disease virus antiviral activity | 410,000 compounds, 1.2% hits | Potency, µM (titrated, usually from 57.9 µM), for inactives: at the highest dose activity change, negative = inhibition, actives largely listed as inhibitors | FMDV antiviral cell-based qHTS; calls by dose curve; tested in HEK293T cells; note: read-out not given here; nearly all actives have a fitted effect of over 45% in size
HCV inhibitor = HCV inhibition; Huh7.5.1 HCVcc-Cre infection, luciferase reporter, 44 h; Potency, µM (doses to about 41.8 µM), for inactives: at the top dose activity change, negative = inhibition, usual class: inhibitors; 340,000 compounds, 3.4% hits; AID 651820
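Whole-lifecycle infectious HCVcc-Cre system; cells 1,000/well, compound then virus (~0.5 moi) added 4 h after plating, 44 h culture. Luciferase read 15 sec following 15 min substrate incubation, room temp.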
MARV entry inh = Marburg virus entry inhibition. Marburg virus pseudotyped entry inhibition, cell reporter. Potency, µM (highest dose often 37.8 µM), without a hit: at the top dose activity change, negative = inhibition, hits mostly inhibitors. 300,000 compounds, 1.8% hits. AID 540276; calls by dose curve; tested in HEK293 cells
Sm TGR inh = inhibitors of Schistosoma mansoni thioredoxin glutathione reductase; Q962Y6; purified TGR, DTNB reduction, TNB absorbance 405 nm; Potency, µM (doses to about 114 µM), for inactives: top-dose activity change, negative = inhibition, usual class: inhibitors; 360,000 compounds, 3% hits; note: nearly all actives have a fitted effect of over 60% in size
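TGR 20 nM + NADPH 100 uM (dispensed conc.), cpd preinc 15 min RT; start with NADPH (500 uM addition) then DTNB (15 mM addition). Kinetic TNB absorbance, 405 nm filter. Four-parameter Hill fit across titration.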
* hit, by the source's call; ? = inconclusive; nt = not tested or not shown; [ ] = dose if it differs, or a comment. Unless noted, calls come from the whole dose curve; as a rule, active = well fitted curve in the direction sought with a large enough effect; inconclusive = small, poorly fitted or top-dose-only effect, or another doubt; inactive = no such curve, though single readings can be large; an effect the other way counts as inactive or inconclusive. % is set by controls: 0 for no effect and ±100 for the full control effect; potency is the fitted concentration of half-maximal effect.

SMILES	RE007 growth inh	LASV entry inh	FMDV antiviral	HCV inhibitor	MARV entry inh	Sm TGR inh
O=C(O)c1ccccc1C(=O)Nc1ccc(Oc2cccc(C(F)(F)F)c2)nc1	10%	-29%[46.1 µM]	3.2µM*	-27%	19%[46.1 µM]	?
Cc1c(C)[n+](=O)c2c(n1[O-])CCC2	-3%	16%	-3%	-1%	19%	-1%
Cc1cc(NC(=O)NC(=O)c2ccc(F)cc2F)n[nH]1	-11%	16µM*	-20%	16%	?	-19%
CCC1CCCCN1S(=O)(=O)c1ccc(C(=O)Nc2sc3c(c2C(=O)NC)CCC3)cc1 (configuration not stated)	nt	?	-12%	nt	nt	?
CCn1c(=O)n(CC)c2cc(N3CCCCC3)c(NC(=O)Nc3ccccc3C(F)(F)F)cc21	nt	?	-12%	nt	nt	-8%
COc1ccc(NS(=O)(=O)c2cccc(NC(=O)CCC(=O)c3ccc(Cl)cc3)c2)cc1	7%	?	?	8.9µM*	?	-2%
COCCNc1nc(NCc2ccc(C(C)C)cc2)c2sccc2n1	-5%	nt	?	nt	nt	nt
Cc1ccc(-c2nc3ncccn3c2Nc2ccc3c(c2)OCCO3)o1	10%	?	35%	10%	?	50µM*
COc1ccccc1-c1nc2cc(C(=O)NC[C@H]3CCc4ccccc4O3)cc(NC(C)=O)c2n1C	nt	nt	-4%	nt	nt	nt
CCCCCc1c2c(cc(O)c1C(=O)O)OC(=O)c1cc(C(=O)CCCC)c(OC)cc1O2	13%	nt	?	0.5µM*	nt	nt
CN(C)CC/C=C1\c2ccccc2COc2ccccc21	3%[18.4 µM]	?	-19%	?	4µM*	14µM*
CCOc1cc(/C=C2\CN(C)C/C(=C\c3ccc(O)c(OCC)c3)C2=O)ccc1O	-7%	?	18µM*	22µM*	?	13µM*
COc1ccc(CNc2ncnc3c2[nH]c2cc(OC)c(OC)cc23)cc1	-9%	-2%[46.1 µM]	-20%	?	?	-9%
C/C=C(/C)C(=O)Nc1cccc(C2=NOC3(C2)C[C@@H](C(N)=O)N(C(=O)c2ccc(OC)cc2)C3)c1 (some centres not stated)	4%	nt	-7%	15%	nt	3%
Cc1ccc2nc(-c3ccc(NC(=O)c4ccco4)cc3)[nH]c2c1	4%	?	0%	?	?	-31%
COc1ccc2nc(NC(=S)N(C)C)sc2c1	-27%	?	-50%	?	10µM*	-4%
CC12Cc3cnoc3C=C1CCC1C2CCC2(C)C1CCC2(C)O (configuration not stated)	14%	?	35µM*	?	-18%	nt
CC(C)C[C@H](NC(=O)OC(C)(C)C)C(=O)N1CCC(C(=O)N[C@@H](Cc2c[nH]c3ccccc23)C(=O)O)CC1	-1%	0%	9%	-8%	4%	-4%
COc1ccccc1N(CC(=O)NCCSCc1ccccc1)S(=O)(=O)c1ccc(C)cc1	-13%	?	35µM*	25µM*	?	11%
COC(=O)C1=C2CCO[C@H]2[C@@H]2[C@@H](C)[C@H](OC)c3ccccc3[C@@H]12	nt	-6%[14.3 µM]	nt	nt	?	nt
CO[C@]12CC(COC(=O)c3cncc(Br)c3)CN(C)[C@@H]1Cc1cn(C)c3cccc2c13 (some centres not stated)	nt	nt	-14%	nt	nt	nt
Cc1ccc(N(NC(=O)C(O)(c2ccccc2)c2ccccc2)C(=O)CCl)cc1	8%	?	8.9µM*	3.2µM*	13µM*	6.3µM*
Cc1ccc(S(=O)(=O)N2CCCCC2)cc1NC(=O)Cn1ccsc1=N	-9%	2%	-7%	5%	?	4%
COc1ccc(N2CCCC2)c(NC(=O)c2ccc(Br)o2)c1	-8%	-6%	?	?	2%[46.1 µM]	45µM*
CC1(C)CC(=O)C(CC2=C(O)CC(C)(C)CC2=O)C(=O)C1	13%	11%	-9%	12%	9%	24%[11.4 µM]
SMILES	RE007 growth inh	LASV entry inh	FMDV antiviral	HCV inhibitor	MARV entry inh	Sm TGR inh
C/C(=N\NC(=O)COc1ccc(C)cc1Br)c1cc([N+](=O)[O-])cs1	-16%	?	-10%	8.9µM*	?	nt
COc1cc(NC(=O)CC2C(=O)N(c3cccc(C)c3)C(=O)N2Cc2ccc(F)cc2)cc(OC)c1 (configuration not stated)	nt	?	-14%	nt	nt	3%
N#Cc1nc(-c2ccco2)oc1NCc1cccnc1	15%	1%	nt	28%	-3%	89µM*
COc1ccc(CNC(=O)COc2cc3c(c4oc(=O)cc(C)c24)CCC(C)(C)O3)cc1OC	-2%	nt	?	6.3µM*	nt	10%
O=C(N/N=C/c1ccc2c(c1)OCO2)c1ccc(COc2cccc3cccnc23)cc1	-3%	nt	12%	13µM*	nt	1%
COc1ccc(Cl)cc1NC(=O)c1c(NCc2ccc(C)o2)sc2c1CCCCC2	nt	16%[46.1 µM]	0%	nt	nt	3.5µM*
Cc1onc(-c2c(F)cccc2Cl)c1C(=O)N1CCN(c2ncc(Br)cn2)CC1	23%	?	28µM*	?	?	8%
CCOc1cc(CNc2ccc(O)cc2)cc(Cl)c1OCc1ccccc1	nt	?	?	nt	-18%[46.1 µM]	-19%
Cc1c2cnn(CC(=O)NCc3ccc(F)cc3)c(=O)c2c(C)n1Cc1ccccc1Cl	nt	-11%[46.1 µM]	-20%	nt	-6%[46.1 µM]	-2%
CCOC(=O)Nc1ccc2c(c1)nc1n2CCN(CCOC)C1	12%	23%[46.1 µM]	3%	-5%	?	-15%
O=C(N/N=C/c1ccco1)c1cc(C2CC2)nc2ccccc12	nt	?	nt	-18%	-36%	-12%
Cc1nn(-c2ccccc2)c(C)c1CC(=O)NCC1Cc2cc(F)cc(-c3cccnc3)c2O1 (configuration not stated)	nt	nt	-11%	nt	nt	nt
COc1ccc(-c2noc(CCC(=O)NCCc3cccc(C)c3)n2)cc1	-4%	?	2%	8.9µM*	-12%	2%
c1ccc(-c2oc3ncnc(NCCCN4CCOCC4)c3c2-c2ccccc2)cc1	2%	-1%	?	5.6µM*	?	-19%
CCCCn1c(SCc2ccc(Cl)cc2)nc2c1c(=O)[nH]c(=O)n2C	2%	?	35µM*	7%	?	-2%
O=C(O)C1(S(=O)(=O)CCC(F)=C(F)F)CC1	5%	-3%	-13%	14%	?	32µM*
CCc1ccccc1NC(=O)CSc1nnc(CC)c(CC)n1	nt	-2%[46.1 µM]	-2%	nt	nt	-1%
CCOC(=O)Nc1ccc2c(c1)N(C(=O)CN(C)C)c1ccccc1S2	-17%	nt	-12%	nt	nt	nt
Oc1ccc(O)c(Cc2nc3ccccc3[nH]2)c1	-8%	-23%[46.1 µM]	-12%	-3%	-4%[46.1 µM]	6.3µM*
